# PubChem BioAssay
# Records with an inconclusive call do not appear. Calls of active or inactive are those of the source. Unless noted, cut-off not given; nearly all actives show AC50 up to about 26 µM.
# Tests used:
# [1] = viability loss in pontine glioma line – cell-based, SU-DIPG-XVII, MIPE5.0, CellTiter-Glo, qHTS, dose response (AID 1347060); conditions: CellTiter-Glo ATP luminescence;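 on AC50: cells exposed to compound for 48 hours before viability readout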
# [2] = viability loss in pontine glioma line – cell-based, SU-DIPG-XXV, MIPE5.0, CellTiter-Glo, qHTS, dose response (AID 1347065); conditions: CellTiter-Glo ATP luminescence;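 further: cells exposed to compound for 48 hours before ATP readout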
# [3] = viability loss in pontine glioma line – cell-based, SU-DIPG-XIII, MIPE5.0, CellTiter-Glo, qHTS, dose response (AID 1347064; cut-off not given, nearly all actives have AC50 up to about 23 µM;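 on AC50: cells exposed to compound for 48 hours before the viability read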); conditions: CellTiter-Glo ATP luminescence
# [4] = JHH-DIPG-1 glioma cell viability, MIPE5.0 library, CellTiter-Glo luminescence, qHTS (AID 1347067); conditions: JHH-DIPG-1 glioma viability, CellTiter-Glo ATP luminescence;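 further: cells exposed to compound for 48 hours before readout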
# [5] = growth inhibition of DIPG cells – cell-based, MIPE5.0 library, qHTS (AID 1347068; cut-off not given, nearly all actives have IC50 up to about 30 µM;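 on IC50: cells exposed to compound for 48 hours before viability readout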); conditions: SU-DIPG-XXV viability
# [6] = viability loss with induced miR-34 in A549 – imaging, A549 dox-inducible miR-34, nuclei and caspase counts, primary screen (AID 1347080;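 active means compounds whose cell count with miR-34 switched on is under 0.7 times the count with it off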); conditions: A549 miR-34 inducible, Hoechst nuclei count, 48 h
# [7] = MELAS cybrid and Rieske KO viability enhancers – cell-based, MELAS cybrids, Rieske KO mouse fibroblasts, CellTiter-Glo, primary screen (AID 1508586;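 active means mean z-score across replicates of 1.96 or higher in either the MELAS or the Rieske mutant cell line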;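 further: z relative to plate mean and SD of compound and empty wells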); conditions: low glucose
# [8] = growth inhibition of DIPG cells – cell-based, MIPE4.0 library, CellTiter-Glo luminescence, qHTS (AID 1347066; cut-off not given, nearly all actives have AC50 up to about 30 µM;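 further: cells exposed to compound for 48 hours before readout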); conditions: SU-DIPG-VI viability, CellTiter-Glo ATP luminescence
smiles,measurement,setting,value
Cc1nc2ccc(-n3ncc(C(=O)c4cc5ccccc5[nH]4)c3N)cc2[nH]1,AC50,[1],0.468 µM (active)
same,AC50,[2],0.833 µM (active)
CCOc1ccccc1N=Nc1c(C)[nH]n(-c2nc(-c3ccccc3)cs2)c1=O,outcome,[1],inactive
same,outcome,[3],inactive
same,outcome,[4],inactive
same,outcome,[5],inactive
COc1ccc(Cl)c(Nc2nc3ccccc3nc2NS(=O)(=O)c2cccc(NC(=O)C(C)(C)N)c2)c1,AC50,[1],14.8 µM (active)
same,AC50,[2],10.5 µM (active)
Cn1c(=O)c(-c2c(Cl)cccc2Cl)cc2cnc(Nc3cccc(C(=O)O)c3)nc21,AC50,[1],1.48 µM (active)
same,AC50,[3],2.35 µM (active)
same,outcome,[5],inactive
CCn1nc(C2CCN(C(=O)CCO)CC2)nc1-c1cnc(N)c(-c2nnc(C(C)(C)C)o2)n1,AC50,[1],5.9 µM (active)
same,AC50,[2],2.09 µM (active)
Cc1cccc(-c2[nH]ncc2-c2ccc(F)c(-c3cnn(CCO)c3)c2)n1,outcome,[1],inactive
same,outcome,[3],inactive
same,IC50,[5],26.3 µM (active)
CONC(=O)Nc1ccc(-c2sc3c(c2CN(C)Cc2ccccc2)c(=O)n(-c2ccccc2)c(=O)n3Cc2c(F)cccc2F)cc1,outcome,[1],inactive
same,outcome,[3],inactive
same,outcome,[5],inactive
Cc1ccc(C2=Nc3ccc(Cl)cc3OC2)cc1,outcome,[1],inactive
same,outcome,[3],inactive
same,outcome,[5],inactive
CC(C)NC(=O)N1CC[C@H](N=C2Nc3cc(F)ccc3N(CC(F)F)c3ccc(Cl)cc32)C1,outcome,[1],inactive
same,outcome,[3],inactive
same,outcome,[4],inactive
same,outcome,[5],inactive
CN1C(=O)c2sccc2N(C)c2nc(Nc3ccc(S(N)(=O)=O)cc3)ncc21,AC50,[1],14.8 µM (active)
same,AC50,[2],3.72 µM (active)
COc1ccc2c(c1)[C@]1(C[C@H]1c1ccc3c(/C=C/c4ccc(CN5C[C@@H](C)O[C@@H](C)C5)cc4)n[nH]c3c1)C(=O)N2,AC50,[1],4.17 µM (active)
same,AC50,[2],0.0417 µM (active)
Cn1cnc(-c2cc3nccc(Oc4ccc(NC(=S)NC(=O)Cc5ccccc5)cc4F)c3s2)c1,AC50,[1],16.6 µM (active)
same,AC50,[3],18.6 µM (active)
same,IC50,[5],4.17 µM (active)
same,fold change,"[6]; stronger effect = lower value, cell number ratio, induced over uninduced",0.83 (inactive)
same,fold change,[6]; measured here: relative caspase fold change +Dox/-Dox,1.19
same,cell count,"[6]; measured here: total cells with miR-34 induction, stronger effect = lower value",3930
same,cell count,[6]; measured here: total cells without miR-34 induction,4730
same,z-score,"[7]; MELAS cybrid survival, CellTiter-Glo 48 h, stronger effect = higher value",-0.555 (inactive)
same,z-score,"[7]; Rieske KO mouse fibroblast survival, CellTiter-Glo 72 h",-0.0569
CNCCN(C)Cc1cn[nH]c1-c1ccc(OC2CC(OCCC3CCOCC3)C2)cc1 (centres undefined),outcome,[1],inactive
same,outcome,[3],inactive
same,outcome,[4],inactive
same,outcome,[5],inactive
COc1ccc(Oc2cc(NCCC(F)(F)F)c3ncc(-c4ccc(C(=O)NC5CC5)c(C)c4)n3n2)c(F)c1F,AC50,[1],0.059 µM (active)
same,AC50,[2],0.372 µM (active)
CC1=C2[N-][C@H]([C@H](CC(N)=O)[C@@]2(C)CCC(=O)NC[C@@H](C)OP(=O)([O-])O[C@H]2[C@@H](O)[C@@H](n3cnc4cc(C)c(C)cc43)O[C@@H]2CO)[C@]2(C)N=C(C(C)=C3N=C(C=C4N=C1[C@@H](CCC(N)=O)C4(C)C)[C@@H](CCC(N)=O)[C@]3(C)CC(N)=O)[C@@H](CCC(N)=O)[C@]2(C)CC(N)=O.O.[Co+2],outcome,[1],inactive
same,outcome,[2],inactive
CCS(=O)(=O)c1ccc2oc(-c3ccc4ccccc4c3)nc2c1,outcome,[1],inactive
same,outcome,[3],inactive
same,outcome,[5],inactive
CCOC(=O)c1ccnc(CNCC(=O)N(CC)CCN(C)C)c1,outcome,[1],inactive
same,outcome,[3],inactive
same,outcome,[5],inactive
CON(C)C(=O)N1N=C(c2cc(F)ccc2F)S[C@@]1(CCCN)c1ccccc1,AC50,[1],0.00525 µM (active)
same,AC50,[2],0.00934 µM (active)
CC(C)Cc1ccc([C@@H](C)C(=O)NS(C)(=O)=O)cc1,outcome,[1],inactive
same,outcome,[3],inactive
same,outcome,[5],inactive
O=C(Nc1nnc(-c2ccco2)o1)c1cc(-c2ccccc2)nc2ccccc12,AC50,[1],26.3 µM (active)
same,AC50,[2],20.9 µM (active)
same,AC50,[8],14.8 µM (active)
same,outcome,[5],inactive
Cc1nnc(C[C@@H]2C=C(c3ccc(Cl)cc3)c3ccccc3-n3c(C)nnc32)o1,AC50,[1],26.3 µM (active)
same,AC50,[2],14.8 µM (active)
same,AC50,[4],18.6 µM (active)
COC(=O)c1ccc([C@H]2c3[nH]c4ccccc4c3C[C@H](C(=O)OC)N2C(=O)CCl)cc1,AC50,[1],13.2 µM (active)
same,AC50,[2],5.25 µM (active)
same,AC50,[4],2.35 µM (active)
same,IC50,[5],14.8 µM (active)
Cc1cc(Nc2cc(N)ncn2)c(=O)n2c1C(=O)NC21CCCCC1,outcome,[1],inactive
same,outcome,[2],inactive
same,outcome,[4],inactive
same,outcome,[5],inactive
COc1c(C)cc(NC(=O)c2nn(Cc3ccc(F)cc3)c3c2CN(C(=O)c2ccc[nH]2)C[C@]3(C)C(N)=O)cc1C,outcome,[1],inactive
same,outcome,[2],inactive
same,outcome,[4],inactive
CC(C)(C)Sc1c(CC(C)(C)C(=O)O)n(Cc2ccc(Cl)cc2)c2ccc(OCc3ccc4ccccc4n3)cc12,AC50,[1],20.9 µM (active)
same,AC50,[2],20.9 µM (active)
same,AC50,[4],18.6 µM (active)
same,outcome,[5],inactive
COc1ccc(S(=O)(=O)N[C@@H](CNc2nc(C)nc(N3CCC(c4ccc5c(n4)NCCC5)CC3)c2C)C(=O)O)cc1,outcome,[1],inactive
same,outcome,[2],inactive
same,outcome,[4],inactive
same,outcome,[5],inactive
COc1cc(N2CCN(C)CC2)ccc1Nc1ncc2c(n1)N(C)c1ccccc1C(=O)N2C,AC50,[1],18.6 µM (active)
same,AC50,[2],18.6 µM (active)
same,AC50,[4],14.8 µM (active)
CCOc1cc(C(=O)N2CCC(N3CCN(C)CC3)CC2)ccc1Nc1ncc2c(n1)N(C1CCCC1)c1ccccc1C(=O)N2C,AC50,[1],23.5 µM (active)
same,AC50,[2],20.9 µM (active)
same,AC50,[4],26.3 µM (active)
same,IC50,[5],20.9 µM (active)
COc1ccc2c(c1)CC[C@@H](CN(C)CC(=O)O)[C@H]2c1ccccc1,outcome,[1],inactive
same,outcome,[2],inactive
same,outcome,[8],inactive
same,outcome,[4],inactive
same,outcome,[5],inactive
O=C1NC(=O)[C@@H](c2c[nH]c3ccccc23)[C@H]1c1cn2c3c(cccc13)CCC2,AC50,[1],0.525 µM (active)
same,AC50,[2],0.742 µM (active)
same,AC50,[4],1.66 µM (active)
